For six molecules, growth inhibition results are on record in PubChem BioAssay (NCI).

Structures are written as SMILES. About 79,000 compounds went through this panel and 15% of them were active in at least one assay; those are over-represented in the sample as a whole. Values without a mark were called inactive. The source made the active and inactive calls. No stated cut-off is given here; in the data, active means growth inhibition above about 70%; inactive means the rest.

A short description of experiment [1]: NCI Yeast Anticancer Drug Screen. Data for the rad50 strain (AID 155).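 Further: 0% = growth of vehicle-only cultures of the same strain.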 The following applies: S. cerevisiae rad50 strain growth inhibition, hits give high values. A digest of the protocol: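 Cells are treated with compound, grown, and their growth is then scored against vehicle-only cultures of the same repair-deficient yeast strain.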
The nature of experiment [2]: NCI Yeast Anticancer Drug Screen. Data for the mec2-1 strain (AID 157). The settings on record: S. cerevisiae mec2-1 strain, hits give high values. A digest of the protocol:
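Vehicle-treated cultures served as reference for growth inhibition of compound-exposed mec2-1 yeast.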

Experiment [3] is described as follows: NCI Yeast Anticancer Drug Screen. Data for the sgs1 mgt1 strain (AID 161).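 Further: 0% = growth of cultures given vehicle only.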 The settings on record: S. cerevisiae sgs1 mgt1 strain, hits give high values. A digest of the protocol: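 Test agents were incubated with a DNA-repair-mutant yeast strain. Growth was then read and compared against vehicle-treated controls.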
Experiment [4] is described as follows: NCI Yeast Anticancer Drug Screen. Data for the bub3 strain (AID 167). The following applies: S. cerevisiae bub3 mutant strain, hits give high values. A digest of the protocol: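 Part of a panel of yeast mutants defective in DNA damage repair or cell cycle regulation. Each strain is grown with compound, and inhibition is calculated relative to solvent-treated cultures.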

Experiment [5] can be described thus: NCI Yeast Anticancer Drug Screen. Data for the mlh1 rad18 strain (AID 175). The settings on record: S. cerevisiae mlh1 rad18 strain growth inhibition, hits give high values. In short, it runs like this:
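Vehicle-treated cultures served as the reference for growth inhibition in a yeast strain carrying DNA damage repair alterations exposed to each compound.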

The nature of experiment [6]: NCI Yeast Anticancer Drug Screen. Data for the cln2 rad14 strain (AID 165).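 Further: 0% = growth equal to vehicle treated cultures.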 The settings on record: S. cerevisiae cln2 rad14 strain, hits give high values. A digest of the protocol:
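Each compound was tested on cln2 rad14 yeast. Inhibition of growth was calculated against vehicle-exposed controls.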

Setting [7] is: at 5.0 µM (retest, dose inferred, filed as 0.5).
Setting [8] is: at 50.0 µM (retest, dose inferred, filed as 5.0).

For the molecule `CC(=O)Oc1ccc(C(C)(C)CC(C)(C)C)cc1`, the growth inhibition in experiment [1] (setting [7]) was -1%; in experiment [1] (setting [8]), 62%; in experiment [1] (at 50.0 µM), 72.2% (active); in experiment [2] (setting [7]), -1%; in experiment [2] (setting [8]), 41%; in experiment [2] (at 50.0 µM), 95.3% (active). The growth inhibition in experiment [3] (setting [7]) is -1%; in experiment [3] (setting [8]), 26%; in experiment [3] (at 50.0 µM), 94.8% (active); in experiment [4] (setting [7]), 0%; in experiment [4] (setting [8]), 55%; in experiment [4] (at 50.0 µM), 85.8% (active). Besides, the figures for the growth inhibition in experiment [5] (setting [7]), in experiment [5] (setting [8]) and in experiment [5] (at 50.0 µM) were -1%, 42% and 89.5% (active), respectively.
Regarding `NC(=S)c1cccc(OCCCOc2ccccc2)c1`, the growth inhibition is 2% in experiment [1] (setting [7]); 4% in experiment [1] (setting [8]); 99.2% (active) in experiment [1] (at 50.0 µM); 0% in experiment [2] (setting [7]); 14% in experiment [2] (setting [8]); 99.6% (active) in experiment [2] (at 50.0 µM). Further, the growth inhibition is 11% in experiment [3] (setting [7]); 17% in experiment [3] (setting [8]); 98.7% (active) in experiment [3] (at 50.0 µM); 6% in experiment [4] (setting [7]); 13% in experiment [4] (setting [8]); 99.5% (active) in experiment [4] (at 50.0 µM). The growth inhibition is 4% in experiment [5] (setting [7]), 30% in experiment [5] (setting [8]) and 99.3% (active) in experiment [5] (at 50.0 µM).
As for `Clc1ccccc1CCc1cc(-c2ccccc2)n[nH]1`, the growth inhibition was -26% in experiment [2] (setting [7]); 98% (active) in experiment [2] (setting [8]); 94.7% (active) in experiment [2] (at 50.0 µM); -6% in experiment [3] (setting [7]); 97% (active) in experiment [3] (setting [8]); 95.6% (active) in experiment [3] (at 50.0 µM). The growth inhibition is -13% in experiment [6] (setting [7]); 97% (active) in experiment [6] (setting [8]); 88.9% (active) in experiment [6] (at 50.0 µM); 16% in experiment [4] (setting [7]); 97% (active) in experiment [4] (setting [8]); 93.2% (active) in experiment [4] (at 50.0 µM). Further, the growth inhibition is -4% in experiment [5] (setting [7]), 97% (active) in experiment [5] (setting [8]) and 97.7% (active) in experiment [5] (at 50.0 µM).
For `COC(=O)/C(Br)=C(\Br)c1ccccc1`, the growth inhibition in experiment [2] (setting [7]) is 6%; in experiment [2] (setting [8]), 6%; in experiment [2] (at 50.0 µM), 24.1%; in experiment [3] (setting [7]), 14%; in experiment [3] (setting [8]), -6%; in experiment [3] (at 50.0 µM), 36.7%. Also, the growth inhibition in experiment [6] (setting [7]) was 2%; in experiment [6] (setting [8]), 6%; in experiment [6] (at 50.0 µM), -18.6%; in experiment [4] (setting [7]), 0%; in experiment [4] (setting [8]), 21%; in experiment [4] (at 50.0 µM) it was 52.8%. Also, the growth inhibition in experiment [5] (setting [7]) was 22%; in experiment [5] (setting [8]), 40%; in experiment [5] (at 50.0 µM), 21.7%.
Consider `O=C(Nc1ccc(Cl)cc1Cl)OC(Cn1cncn1)c1ccc(Cl)cc1Cl` (stereo not given), for which the growth inhibition in experiment [1] (setting [7]) is 71% (active); in experiment [1] (setting [8]), 71% (active); in experiment [1] (at 50.0 µM) it was 91.2% (active); in experiment [2] (setting [7]) it was 67%; in experiment [2] (setting [8]), 67%; in experiment [2] (at 50.0 µM), 91.4% (active). Also, the growth inhibition was 77% (active) in experiment [3] (setting [7]); 77% (active) in experiment [3] (setting [8]); 90.5% (active) in experiment [3] (at 50.0 µM); 72% (active) in experiment [4] (setting [7]); 72% (active) in experiment [4] (setting [8]); 92.5% (active) in experiment [4] (at 50.0 µM). The growth inhibition in experiment [5] (setting [7]) was 77% (active); in experiment [5] (setting [8]) it was 77% (active); in experiment [5] (at 50.0 µM) it was 90.5% (active).
Take `Cc1cccc2c(CC(=O)O)c[nH]c12`: the growth inhibition in experiment [1] (setting [7]) is 60%; in experiment [1] (setting [8]), 98% (active); in experiment [1] (at 50.0 µM), 99.2% (active); in experiment [2] (setting [7]), 76% (active); in experiment [2] (setting [8]) it was 99% (active); in experiment [2] (at 50.0 µM), 99.5% (active). Further, the growth inhibition was 73% (active) in experiment [6] (setting [7]); 99% (active) in experiment [6] (setting [8]); 99.2% (active) in experiment [6] (at 50.0 µM); 93% (active) in experiment [4] (setting [7]); 97% (active) in experiment [4] (setting [8]); 99.4% (active) in experiment [4] (at 50.0 µM). Besides, the growth inhibition in experiment [5] (setting [7]) was 92% (active); in experiment [5] (setting [8]) it was 98% (active); in experiment [5] (at 50.0 µM), 99.3% (active).
